Screens from PubChem BioAssay.
This is a sample that favours compounds with a hit; in the whole collection about 5.3% have one here.
HP1b chromo inh – inhibitors of HP1-beta chromodomain binding to methylated histone tails; AlphaScreen HP1-beta / biotin-H3K9me3 peptide binding; 0.56% of 390,000 active; Potency, µM (doses to about 114 µM), for inactives: top-dose activity change, negative = inhibition, most hits filed as inhibitors; P83916; further: potency means the concentration at half of the fitted maximal effect; nearly all actives have a fitted effect of over 70% in size
Target sequence (P83916 whole entry, looked up): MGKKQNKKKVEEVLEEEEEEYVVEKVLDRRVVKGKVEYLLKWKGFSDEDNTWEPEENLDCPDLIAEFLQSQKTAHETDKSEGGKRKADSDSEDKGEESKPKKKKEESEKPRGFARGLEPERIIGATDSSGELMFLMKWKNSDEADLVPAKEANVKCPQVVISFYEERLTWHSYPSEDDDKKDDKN
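Compound inhibition of the preformed complex between 50 nM HP1-beta and 50 nM biotinylated H3K9me3 peptide was read by AlphaScreen. Buffer was PBS pH 7.4 with 0.01% Tween-20. Incubations ran 30 min at room temperature, with 10 ug/mL donor/acceptor beads.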
TDP1 block – blocks human tyrosyl-DNA phosphodiesterase 1 | Q9NUW8 | recombinant TDP1, AlphaScreen DNA substrate cleavage | Potency, µM (series often up to 130 µM), for the others: at the highest dose activity change, negative = inhibition, most hits filed as inhibitors | 0.28% of 350,000 active; further: potency means the concentration at half of the fitted maximal effect; on the % scale 0 is the no-effect control and ±100 the full control effect; nearly all actives have a fitted effect of over 40% in size
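Compounds were preincubated with Tdp1 (1 nM final) for 15 min at room temperature before substrate (15 nM final) started a 5 min reaction; beads (10 ug/ml final) were then added for 10 min before AlphaScreen detection.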
Six1-Eya2 inh – Six1/Eya2 interaction inhibition | Q15475+O00167 | AlphaScreen GST-Six1/His-Eya2 binding, biochemical; active compounds read low | activity change, % (no concentration beside the values) | 0.56% of 360,000 active | AID 651725; in the data active means activity change below about -65%; inconclusive means mostly about -30% to -63%; further: on the % scale 0 is the no-effect control and ±100 the full control effect
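Compounds are tested against tagged Six1 and Eya2 proteins bridged by glutathione donor and nickel acceptor beads; after a one-hour incubation at 37 °C without light, AlphaScreen emission is recorded.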
CtBP-E1A inh – blocks the CtBP interaction with E1A. activity change, % (no concentration beside the values). AlphaScreen GST-E1A/His-CtBP binding, 1536-well; active compounds read low. 0.49% of 340,000 active; in the data active means activity change below about -65%; inconclusive means mostly about -30% to -63%; further: on the % scale 0 is the no-effect control and ±100 the full control effect
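In 5 uL wells, 23 nL compound meets equimolar GST-E1A and His-CtBP (5X stock 125 nM each) for 2 h, 37 °C. Beads (5X, 50 ug/mL) then 1 h, 37 °C, dark.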
BAZ2B block – blocks human BAZ2B; Potency, µM (highest dose often 114 µM), for the others: top-dose activity change, negative = inhibition, most hits filed as inhibitors; 4.4% of 360,000 active; AlphaScreen BAZ2B-H3K14Ac peptide displacement; Q9UIF8; AID 504333; further: potency means the concentration at half of the fitted maximal effect; on the % scale 0 is the no-effect control and ±100 the full control effect; nearly all actives have a fitted effect of over 60% in size
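AlphaScreen displacement of biotin-H3(5-23)K14Ac peptide (50 nM final) from BAZ2B (50 nM final) in PBS pH 7.4, 0.01% Tween-20; complex preformed 30 min RT, then compounds (top 110 uM) 30 min RT, beads 20 min dark.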
JMJD2A Tudor – blocks the human JMJD2A Tudor domain. O75164. AlphaScreen JMJD2A-Tudor / H3K4me3 peptide binding. Potency, µM (series often up to 114 µM), inactives show top-dose activity change, negative = inhibition, hits mostly inhibitors. 4.4% of 390,000 active. AID 504339; further: potency means the concentration at half of the fitted maximal effect; on the % scale 0 is the no-effect control and ±100 the full control effect; nearly all actives have a fitted effect of over 50% in size
Numbers without * were called inactive; ? = inconclusive; . = no result shown; [ ] = another dose, or the depositor's remark. Unless noted, the call rests on the fitted dose curve; in most records, active means well fitted inhibition curve with a large enough effect; inconclusive means small, poorly fitted or top-dose-only effect; inactive means no such curve, though single readings can be large or run the other way.

SMILES | HP1b chromo inh | TDP1 block | Six1-Eya2 inh | CtBP-E1A inh | BAZ2B block | JMJD2A Tudor
O=C(c1ccccc1)N1CCN(CC(O)Cn2ccc3ccccc32)CC1 (stereo unspecified) | ? | . | -2 | -24 | 56µM* | ?
Cc1ccc(N2C(=O)CC(N(O)C3CC(=O)N(c4ccc(C)cc4)C3=O)C2=O)cc1 (stereo unspecified) | 9% | -2% | -3 | 1 | -18% | -34%
CCc1cccc(NC(=O)CN2Cc3ccccc3C2=O)c1 | 21% | 4% | . | . | 0% | 4%
COc1ccc(-c2ccc(N(C)C)cc2)cc1C1C2C=CCCC2(C)C(=O)N1Cc1ccccc1 (stereo unspecified) | ? | 23% | . | . | . | 8.9µM*
COc1ccc(C2=CC3=C(Br)C(=O)C(C)(OC(=O)c4cnc5ccccc5n4)C(=O)C3=CO2)cc1 (stereo unspecified) | . | 6% | . | . | . | .
COc1ccc(N2CCN(CC(O)COc3ccc(F)cc3)CC2)cc1 (stereo unspecified) | -8% | . | -5 | -1 | ? | ?
NC(=O)CC(NC(=O)Cc1ccc(Br)cc1)c1ccc(NCc2ccccn2)c([N+](=O)[O-])c1 (stereo unspecified) | 1% | 6% | ? | -27 | 79µM* | ?
O=C(N/N=C/c1ccccn1)c1ccc(N/N=C/c2ccccn2)cc1 | 49% | 6% | 5 | 8 | -6% | 5%
C[n+]1ccccc1/C=C/c1ccccc1Cl | 4% | . | -8 | 5 | 56µM* | -11%
COc1cc(C2Nc3ccccc3C(=O)N2c2ccccc2OC)ccc1O (stereo unspecified) | 7% | 6% | 8 | 8 | ? | -26%
CC(=O)N1CCc2cc(Br)cc(S(=O)(=O)N3CCN(c4cc(C)ccc4C)CC3)c21 | 21% | 3% | . | . | 0% | -6%
O=C(O)CCN1C(=O)/C(=C\c2cccc(OCC(=O)Nc3ccc(Cl)cc3)c2)SC1=S | 45µM* | . | -22 | ? | 45µM* | -25%[11.4 µM]
CCC1Sc2ccc(S(=O)(=O)CCC(=O)Nc3ccc(NC(C)=O)cc3)cc2NC1=O (stereo unspecified) | 25% | -10% | 1 | -2 | -13% | -9%
Cc1cccc(NC(=O)CN2CCCCCC2)c1 | 50µM* | 9% | 7 | 5 | ? | 20µM*
CC(CNC(=O)c1cncc(O)c1)NC(=O)c1cncc(O)c1 (stereo unspecified) | 9% | -3% | 14 | 8 | ? | 50µM*
CCc1cccc(NC(=O)CN(C)S(=O)(=O)c2ccc3c(c2)CCCN3C(C)=O)c1 | 25%[57 µM] | 8% | . | . | -2% | -1%
O=C(CSc1nnc(-c2ccncc2)o1)Nc1nncs1 | 18% | . | -22 | -2 | -22% | 32µM*
Cc1ccc(S(=O)(=O)NC(C(=O)Oc2ccc3ccc(=O)oc3c2)c2ccccc2)cc1 (stereo unspecified) | 37% | 3% | -5 | 3 | 1% | -12%
Cc1ccc(S(=O)(=O)NC(=O)NN2CC3CCCC3C2)cc1 (stereo unspecified) | 73% | 10%[56.1 µM] | 2 | 6 | ? | 89µM*
CCN1CCN(c2nnc(-n3cccc3C(=O)NCc3ccccc3OC)s2)CC1 | 44% | 0% | . | . | 3% | -3%
O=C(Oc1ccc(Cl)c2cccnc12)N1CCOCC1 | 37% | 0% | 1 | -1 | -1% | -16%
COc1cc2c(=O)c(C(=O)c3ccc(F)cc3)cn(Cc3cccc(F)c3)c2cc1OC | 23% | 6% | . | . | -24% | -15%
COC1=CC(=O)C(C2CC(=O)c3c(O)cc(O)cc3O2)=CC1=O (stereo unspecified) | ? | . | -23 | -7 | . | 79µM*
Cc1ccc(NC(=O)N2CCc3cc(S(=O)(=O)N4CCC(C)CC4)ccc32)cc1C | 31% | 5% | . | . | 1% | -6%
COc1ccc(C)cc1NC(=O)C(=O)NCC(c1cccnc1)N1CCN(c2ccccc2F)CC1 (stereo unspecified) | 37% | 1% | . | . | -4% | -8%
SMILES | HP1b chromo inh | TDP1 block | Six1-Eya2 inh | CtBP-E1A inh | BAZ2B block | JMJD2A Tudor
Cc1cccc(C(=O)Oc2c(Sc3ccccc3)c(C)nn2C(C)(C)C)c1 | 71% | . | . | . | 45% | 54%
O=C(N/N=C/C(Cl)=C/c1ccccc1)c1ccccc1F | -18% | 2% | 2 | ? | -16% | -27%
Cc1ccccc1Nc1c(-c2ccc(Cl)cc2)nc2c(C)cccn12 | 5% | 0% | . | . | -4% | -11%
CN(C)CCN(Cc1ccccc1)S(=O)(=O)c1ccc2[nH]c(=O)ccc2c1 | 24%[57 µM] | 4% | . | . | 1% | 2%
O=C(OCC#CCSc1nnc(-c2c[nH]c3ccccc23)o1)c1ccc(F)cc1 | . | -3% | . | . | . | -24%
Cc1ccccc1CNC(=O)c1ccc2nc(C(C)C)oc2c1 | 33%[57 µM] | 4% | . | . | 6% | 9%
Cc1ccc(Nc2nc(NCc3ccco3)nc3nccnc23)c(C)c1 | 160% | 8.9µM* | . | . | . | ?
S=c1[nH]nc2ccccn12 | ? | . | 0 | 1 | . | 6.3µM*
C#CCN(Cc1ccco1)C(=O)c1cc(COc2ccc(F)cc2Cl)on1 | 63% | 6% | 12 | . | 71µM* | -13%[11.4 µM]
Cc1c(C)n(C)c2ccc(C(=O)NCCCN3CCN(c4ccccc4F)CC3)cc12 | ? | 16% | ? | ? | ? | 56µM*
NC(=O)[C@@H]1CCCNc2c(F)cc([N+](=O)[O-])cc2C(=O)N[C@@H](CO)C(=O)N[C@@H](Cc2ccc(O)cc2)C(=O)N1 | 15% | 3% | 6 | -1 | -37% | -27%
COc1cc2[nH]c(=S)n(N(C(C)=O)C(C)=O)c(=O)c2cc1OC | 41% | 3% | -1 | 6 | -1% | -1%
COc1ccc(S(=O)(=O)N2CCCOC2CNC(=O)C(=O)NCCCn2ccnc2)cc1OC (stereo unspecified) | 8% | 0% | 0 | 1 | 71µM* | -14%
CCOC(=O)N1CCN(S(=O)(=O)c2ccc(C)cc2)CC1 | 30% | 4% | -16 | 4 | -19% | -8%
COCCOCC(O)CN1CCN(c2ccccc2)CC1 (stereo unspecified) | -26% | 2% | 7 | 8 | 50µM* | 13µM*
CCCC(=O)OCc1cnc(C)c2oc(=O)c(C(=O)Nc3cccc(C(F)(F)F)c3)cc12 | -9% | -4% | . | . | -35% | -30%
Cc1ccc2nc(NC(=O)COC(=O)c3ccc(Br)o3)sc2c1 | 10% | -3% | -5 | -1 | 43% | 45µM*
CC1CCCN(C(=O)c2ccc3c(c2NCCO)C(=O)c2ccccc2C3=O)C1 (stereo unspecified) | 50µM* | 14% | ? | ? | 40µM* | 45µM*
c1ccc(-c2nc3cnccn3c2Nc2ccc3c(c2)OCCO3)cc1 | ? | 5% | -19 | -15 | ? | 45µM*
c1cncc(Nc2nc(-c3cccnc3)cs2)c1 | 14% | 3% | -10 | -18 | 4% | -27%
